# Reference: PubChem BioAssay (Tox21)
# Inconclusive results are not listed. Entries that show only a call come without a potency. Unmarked numbers belong to inactive results. Calls of active or inactive are those of the source. The call rests on the fitted dose curve; in most records, active means well fitted curve in the direction sought with a large enough effect in the repeat runs; inconclusive means weak or mixed curves; inactive means no such curve, though single readings can be large; an effect the other way counts as inactive or inconclusive.
# Columns and labels:
# [1] = A CellTox Green Cytotoxicity Assay to monitor cytotoxicity in HEK293 cells - 24 hour (AID 1224875); further: nearly all actives have a fitted effect of over 45% in size; further: potency means the concentration at half of the fitted maximal effect
# Method in brief: (§1)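 Each value comes from one timepoint of a single continuous run in which HEK293 cells with CellTox Green were exposed to compound for up to 40 h at 37 C, dye fluorescence rising with cell death.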
# [2] = A CellTox Green Cytotoxicity Assay to monitor cytotoxicity in HepG2 cells - 16 hour (AID 1224876); further: nearly all actives have a fitted effect of over 45% in size; further: potency means the concentration at half of the fitted maximal effect
# Method in brief: (§2)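 Continuous culture of HepG2 cells with a membrane-impermeant DNA dye; rising fluorescence marks dead cells. Compound exposure lasted up to 40 h at 37 C, with reads every 8 h from 0 h.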
# [3] = qHTS RealTime-Glo MT Cell Viability Assay in HepG2 cells - 32 hour (AID 1224877); further: nearly all actives have a fitted effect of over 55% in size; further: potency means the concentration at half of the fitted maximal effect
# Method in brief: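 HepG2 suspension premixed with RealTime-Glo reagents is plated at 600 cells per well and left 5 h at 37 C/5% CO2. Compounds in DMSO then go in, and bioluminescence reflecting viable cell number is recorded over 40 h.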
# [4] = A CellTox Green Cytotoxicity Assay to monitor cytotoxicity in HepG2 cells - 24 hour (AID 1224878); further: nearly all actives have a fitted effect of over 45% in size; further: potency means the concentration at half of the fitted maximal effect
# Method in brief: as §2
# [5] = A CellTox Green Cytotoxicity Assay to monitor cytotoxicity in HepG2 cells - 40 hour (AID 1224879); further: nearly all actives have a fitted effect of over 40% in size; further: potency means the concentration at half of the fitted maximal effect
# Method in brief: as §2
# [6] = qHTS RealTime-Glo MT Cell Viability Assay in HEK293 cells - 0 hour (AID 1224880); further: top concentration of the series differs between compounds; nearly all actives have a fitted effect of over 45% in size
# Method in brief: (§3)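 qHTS format; HEK293 cells with NanoLuc/prosubstrate reagent, 37 C/5% CO2 for 5 h pre-dosing; compounds 23 nL in DMSO; luminescence at each time point reflects viable cells.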
# [7] = A CellTox Green Cytotoxicity Assay to monitor cytotoxicity in HEK293 cells - 32 hour (AID 1224881); further: nearly all actives have a fitted effect of over 40% in size; further: potency means the concentration at half of the fitted maximal effect
# Method in brief: as §1
# [8] = qHTS RealTime-Glo MT Cell Viability Assay in HEK293 cells - 40 hour (AID 1224874); conditions: RealTime-Glo luminescence; max response: stronger effect = lower value; further: nearly all actives have a fitted effect of over 50% in size; further: potency means the concentration at half of the fitted maximal effect
# Method in brief: as §3
# [9] = qHTS RealTime-Glo MT Cell Viability Assay in HepG2 cells - 8 hour (AID 1224873); further: nearly all actives have a fitted effect of over 55% in size
# Method in brief: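 HepG2 cells mixed with RealTime-Glo MT reagents (NanoLuc plus cell-permeant prosubstrate) were seeded at 600 cells/well, incubated 5 h at 37 C/5% CO2, then pinned with compounds in DMSO; nonlytic luminescence tracked viability during 40 h treatment.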
SMILES,Potency [1],Potency [2],Potency [3],Potency [4],Potency [5],Potency [6],Potency [7],max response [8] [%],Potency [8],Potency [9]
O=C1[C@H]2CCCC[C@H]2C(=O)N1CCCCN1CCN(c2nsc3ccccc23)CC1,inactive,inactive,inactive,inactive,inactive,inactive,inactive,,,
C[C@H]1C[C@H]2[C@@H]3CCC4=CC(=O)C=C[C@]4(C)[C@@]3(Cl)[C@@H](O)C[C@]2(C)[C@@]1(O)C(=O)CO,inactive,inactive,inactive,inactive,inactive,inactive,inactive,-22.6,,
CN(C)c1ccc(C(c2ccccc2)c2ccc(N(C)C)cc2)cc1,,inactive,inactive,inactive,inactive,,,,,
CCOc1ccc(O)cc1,inactive,inactive,inactive,,inactive,inactive,inactive,,11 µM (active),
CCC(=O)O[C@]1(C(=O)CCl)[C@@H](C)C[C@H]2[C@@H]3CCC4=CC(=O)C=C[C@]4(C)[C@@]3(F)[C@@H](O)C[C@@]21C,inactive,inactive,inactive,inactive,inactive,inactive,inactive,,,inactive
COc1cc2nc(N(C)CCCNC(=O)C3CCCO3)nc(N)c2cc1OC (stereo not drawn),inactive,inactive,inactive,,inactive,inactive,,,,inactive
CC(C)=CCC/C(C)=C/CC/C(C)=C/CO,,inactive,inactive,inactive,,inactive,,,,inactive
O=C(Cl)c1cc(C(=O)Cl)cc(C(=O)Cl)c1,,,,,,,,,49 µM (active),
Clc1ccc(Cn2c(CN3CCCC3)nc3ccccc32)cc1,inactive,inactive,inactive,inactive,inactive,inactive,inactive,,,inactive
C#C[C@]1(O)CC[C@H]2[C@@H]3CCc4cc(OC5CCCC5)ccc4[C@H]3CC[C@@]21C,inactive,,,,,inactive,,,23.9 µM (active),
CCOc1ccc(N)c([N+](=O)[O-])c1,,inactive,inactive,inactive,inactive,inactive,,,,
CCCCCCCCCCCCN1CCCCCC1=O,inactive,,inactive,,,inactive,inactive,,,inactive
CCOC(=O)COC(=O)c1cc(Oc2ccc(C(F)(F)F)cc2Cl)ccc1[N+](=O)[O-],inactive,inactive,inactive,,inactive,inactive,,,,
Cc1oc2c(NC(=O)c3c(Cl)cccc3Cl)cccc2c1C(C)(C)O,,inactive,,inactive,38.9 µM (active),inactive,inactive,,,
CC(C)Cc1ccc(C(C)C(=O)OCc2ccccn2)cc1 (stereo not drawn),inactive,inactive,inactive,,inactive,inactive,inactive,,,inactive
Cc1ccc(C(=O)Oc2ccc(C(O)CNC(C)(C)C)cc2OC(=O)c2ccc(C)cc2)cc1 (stereo not drawn),23.9 µM (active),21.3 µM (active),23.9 µM (active),21.3 µM (active),19 µM (active),inactive,26.8 µM (active),,,
CCCOC(C(=O)OC1CCN(C)CC1)(c1ccccc1)c1ccccc1,,19 µM (active),inactive,,23.9 µM (active),inactive,,,,inactive
CCOC(=O)NCCOc1ccc(Oc2ccccc2)cc1,inactive,inactive,inactive,inactive,inactive,inactive,inactive,,,
